# Results as given in PubChem BioAssay AID2205 (University of Pittsburgh Molecular Library Screening Center, 2009).
# Among all 200,000 compounds or so, about 1,600 (0.8%) were called active.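 Rule for the calls: active = plate Z-score above 3 for both tubulin-high and condensed-nucleus cell shares, with cell loss under 80%, at 10 µM; inactive = the rest, inconclusive results apart.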 For the sample, actives were picked, then their nearest neighbours and some compounds at random.
# Test: tubulin staining increase by stabilizing compounds – imaging, high-content imaging, primary screen (AID 2205);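 for % tubulin-high responders: anti alpha tubulin signal scored within the nucleus-defined area of each cell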;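 for toxicity: 0% = mean cell density of plate MIN control wells and 100% = no cells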
# Conditions: HeLa tubulin immunostaining HCS, 24 h, at 10 µM; % Hoechst-high responders: measured here: nuclear condensation Hoechst responders, stronger effect = higher value; % tubulin-high responders: stronger effect = higher value; toxicity: measured here: cytotoxicity by cell density
SMILES,% Hoechst-high responders [%],% tubulin-high responders,toxicity [%]
Cc1cccc2c(CCN)c[nH]c12,2.2,2.61% (inactive),4.06
O=C(O)CCn1cc(C=C2C(=O)NC(=S)NC2=O)c(-c2cccc(Br)c2)n1,1.76,1.65% (inactive),3.44
Cc1cccc(-n2c(C)nc3cc(C(=O)N4CCC5(CC4)OCCO5)ccc32)c1,32.4,48.1% (active),34.2
CC(Cc1cccs1)NCc1ccc(Cl)cc1 (stereo not given),2.36,3.24% (inactive),0.83
O=C(c1cc(-c2ccncc2)nc2ccccc12)N1CCC2(CC1)OCCO2,1.52,3.12% (inactive),6.16
C[N+]12CN3CN(CN(C3)C1)C2,0.953,7.11% (inactive),4.73
COc1cc(-n2c(=S)[nH]c3ccc(C)cc3c2=O)c(Cl)cc1Cl,23.7,12.4% (active),29
Cc1ccc(-c2cc(C(=O)N3CCC4(CC3)OCCO4)no2)cc1,2.17,2.98% (inactive),5.89
Cc1cc(C)cc(NC(=S)NC2CC3CCCC(C2)N3Cc2cccs2)c1 (stereo not given),1.98,3.91% (inactive),8.8
CN1CCN(C(=O)COc2ccc(C(C)(C)C)cc2Br)CC1,1.35,1.46% (inactive),9.25
